# Experimental data: PubChem BioAssay (NCATS)
# Where “and” joins values, the source holds several entries; their conditions need not be identical. Identical values can stand only once. Inconclusive results are not listed. Entries that show only a call come without a potency. Calls of active or inactive are those of the source. Unless noted, calls come from the whole dose curve; as a rule, active = well fitted curve in the direction sought with a large enough effect; inconclusive = small, poorly fitted or top-dose-only effect, or another doubt; inactive = no such curve, though single readings can be large; an effect the other way counts as inactive or inconclusive.
# What was measured:
# [1] = molecular target: D(1A) dopamine receptor (Homo sapiens) (UniProt P21728); experiment: HTS Assay for Allosteric Agonists of the Human D1 Dopamine Receptor: Primary Screen for Antagonists (AID 488983); conditions: D1 receptor cell assay, antagonist mode, qHTS titration; series mostly up to 41.8 µM;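 note: calcium flux response to an EC80 dopamine challenge measured with no-wash dye; nearly all actives have a fitted effect of over 65% in size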
# Procedure, shortened: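 Tetracycline-induced HEK293 T-REx D1 line, force-coupled to calcium flux, read with no-wash calcium dye. Compound added after 10 s baseline, read 180 s for agonism, then EC80 dopamine added and read a further 180 s.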
# [2] = Validation screen for small molecules that induce genotoxicity in human embryonic kidney (HEK293T) cells expressing luciferase-tagged ELG1 (AID 493106); conditions: luminescence; series mostly up to 46.1 µM
# Procedure, shortened: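 HEK293T cells expressing luciferase-tagged ELG1, 2,000 cells/well, exposed to compound 16 hr at 37 °C, 5% CO2. Luciferase read after ONE-Glo, 30 min at room temperature; increased signal indicates genetic stress.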
# [3] = molecular target: ATPase family AAA domain-containing protein 5 (Homo sapiens) (UniProt Q96QE3); experiment: Validation screen for small molecules that inhibit ELG1-dependent DNA repair in human embryonic kidney (HEK293T) cells expressing luciferase-tagged ELG1 (AID 493107); conditions: HEK293T ELG1-luciferase level, luminescence, 5-fluorouridine co-treatment, 16 h; series mostly up to 46.1 µM;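 note: cells co-treated with the DNA-damaging agent 5-fluorouridine alongside compound; inhibitors lower the ELG1-luciferase luminescence signal; nearly all actives have a fitted effect of over 70% in size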
# Procedure, shortened: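 HEK293T cells expressing luciferase-tagged ELG1, 2,000 per well, treated with 5-fluorouridine plus compound for 16 h at 37 C. ONE-Glo luminescence after 30 min at room temperature reports ELG1 reporter level.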
# [4] = molecular target: Thyrotropin-releasing hormone receptor (Homo sapiens) (UniProt P34981); experiment: qHTS for Small Molecule Agonists and Allosteric Enhancers of Human TRH Receptor: Validation Screen for Agonists (AID 493127;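 active = calcium activation more than 3 SD above the typical response in the agonist read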); conditions: TRH receptor agonist cell assay; at 2 µM; stronger effect = higher value
# Procedure, shortened: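 TRHR cells loaded with fluo-8 calcium dye; FDSS kinetic fluorescence (Ex 480/Em 530) read at 1 s/cycle after 23 nL compound addition. Agonist-mode calcium response recorded before the 10 nM TRH (EC20) addition.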
# [5] = Nrf2 qHTS screen for inhibitors: Validation (AID 493153; active = well fitted inhibition curve with a large enough effect in the main read-out, with a control signal flat, not every such curve was filed as active); conditions: A549 ARE-Fluc reporter, 18-24 h; viability change: measured here: cytotoxicity max response; luciferase luminescence, at 46.1 µM (top of the series)
# Procedure, shortened: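 A549 cells carrying ARE-firefly luciferase reporter, 5000 cells/well in 5% FBS OPTI-MEM, treated with compound over a concentration series for 18-24 h at 37 C. Luciferase luminescence gave Nrf2 activity; CellTiter-Fluor fluorescence gave viability.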
# [6] = qHTS for Inhibitors of Cell Surface uPA Generation: Validation Assay (AID 493164); conditions: mouse cells, plasminogen activation; series mostly up to 38.3 µM
# Procedure, shortened: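 RAW 264.7 cells (4000/well) were plated overnight, then exposed for 18 h at 37 C, 5% CO2 to compounds in a 7-point 1:5 titration (2.45 nM–38.3 uM final). Intracellular ATP was read by ATP-Lite luminescence.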
# [7] = Validation screen for small molecules that induce DNA re-replication in SW480 colon adenocarcinoma cells (AID 504364); conditions: DNA re-replication phenotype (high-content imaging); series mostly up to 46.1 µM
# Procedure, shortened: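 SW480 cells (250/well) exposed 48 h at 37 C, 5% CO2, then Hoechst-stained 40 min. Nuclear DNA content imaged by fluorescence scanning (405 nm excitation, 500-530 nm emission); re-replication scored as increased nuclei with elevated intensity.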
# [8] = molecular target: Peptidyl-prolyl cis-trans isomerase NIMA-interacting 1 (Homo sapiens) (UniProt Q13526); experiment: qHTS Validation Assay to Find Inhibitors of Pin1 (AID 504536; active = well fitted inhibition curve with a large enough effect in the polarisation, with a control signal flat, not every such curve was filed as active; the % refers to the polarisation); conditions: Pin1 fluorescence polarization peptide binding assay; series mostly up to 57.5 µM
# Procedure, shortened: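 Fluorescence polarization competition: compounds (titration) displace HiFluor-488-labeled Pin1-1b peptide from Pin1 (0.3 uM final) in pH 7.5 HEPES buffer with DTT, 10 min at room temperature; %Activity normalized to no-enzyme wells, curves fitted.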
# [9] = molecular target: ATP-dependent 6-phosphofructokinase (Trypanosoma brucei brucei) (UniProt O15648); experiment: qHTS Assay to Find Inhibitors of T. brucei phosphofructokinase: hit validation (AID 492961);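 note: luminescence reports ADP formed as PFK phosphorylates fructose-6-phosphate with ATP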; conditions: T. brucei PFK, ADP-Glo luminescence; series mostly up to 51.4 µM
# Procedure, shortened: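 Inhibition of parasite PFK is measured as reduced ADP formation, quantified via luciferase after ATP depletion. Assay used 0.1 mM ATP, 0.5 mM F6P, 1.25 nM enzyme, 45 min incubation.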
# [10] = molecular target: Tyrosyl-DNA phosphodiesterase 1 (Homo sapiens) (UniProt Q9NUW8); experiment: Confirmation Assay for Inhibitors of Tyrosyl-DNA Phosphodiesterase (TDP1) (AID 489007); conditions: recombinant human TDP1 enzymatic activity, dose-response; note: potency is the fitted concentration of half-maximal effect; nearly all actives have a fitted effect of over 40% in size
# Source text: Human tyrosyl-DNA phosphodiesterase I (Tdp1) is a rational anticancer target because this enzyme is involved in the repair of DNA lesions created by the trapping of human DNA topoisomerase I (Top1) following treatment by anticancer agents such as camptothecins. Recombinant Tdp1 was expressed and purified from E. coli in the laboratory (Anthony et al, Nucleic Acids Research, 2007, Vol. 35, 4474-4484). A Tdp1 DNA substrate bearing a 5' biotin and a 3' phospho-tyrosine was obtained by custom synthesis. This oligonucleotidic DNA substrate was subsequently coupled to a fluorescein isothiocyanate (FITC) group via the free amino group present on the phospho-tyrosine. Tdp1 was screened against the NCGC small molecule library using the AlphaScreen (AS) detection method in which a streptavidin donor AS bead is bound at the 5' end and an anti-FITC AS acceptor bead is bound at the 3' end of the DNA oligonucleotidic substrate. In the presence of Tdp1, the enzyme cleaves the tyrosine-FITC group, leaving a 3' end phosphate on the DNA substrate. This cleavage reaction results in a loss of signal in AS.
# This BioAssay is a confirmation of followup compounds from primary TDP1 screen (AID:485290)
# NIH Molecular Libraries Probe Production Network [MLPCN] […]
# 3 ul of Tdp1 enzyme is dispensed to 1536-well Kalypsys black solid bottom plates. […] The detection is then performed on a PerkinElmer Envision reader.
# Peptidyl-prolyl cis-trans isomerase NIMA-interacting 1 (Homo sapiens), sequence (Q13526 whole entry, looked up): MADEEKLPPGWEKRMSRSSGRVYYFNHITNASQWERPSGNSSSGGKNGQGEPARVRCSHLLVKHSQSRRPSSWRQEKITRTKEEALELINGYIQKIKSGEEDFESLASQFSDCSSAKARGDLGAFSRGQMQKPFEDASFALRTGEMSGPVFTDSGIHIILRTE
# ATP-dependent 6-phosphofructokinase (Trypanosoma brucei brucei), sequence (O15648 whole entry, looked up): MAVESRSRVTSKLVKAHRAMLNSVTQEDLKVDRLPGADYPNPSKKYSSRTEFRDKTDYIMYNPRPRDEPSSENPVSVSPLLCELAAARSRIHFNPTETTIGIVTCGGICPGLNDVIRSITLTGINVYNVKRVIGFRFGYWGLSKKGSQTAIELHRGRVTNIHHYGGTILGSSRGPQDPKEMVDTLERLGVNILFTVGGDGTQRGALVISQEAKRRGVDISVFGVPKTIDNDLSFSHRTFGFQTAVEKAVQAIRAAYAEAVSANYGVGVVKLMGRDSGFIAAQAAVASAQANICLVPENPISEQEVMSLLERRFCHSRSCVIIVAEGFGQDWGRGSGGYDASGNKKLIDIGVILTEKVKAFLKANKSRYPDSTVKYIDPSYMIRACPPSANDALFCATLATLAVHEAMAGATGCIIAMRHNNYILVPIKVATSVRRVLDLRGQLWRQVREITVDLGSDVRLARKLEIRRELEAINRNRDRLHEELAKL
# Thyrotropin-releasing hormone receptor (Homo sapiens), sequence (P34981 whole entry, looked up): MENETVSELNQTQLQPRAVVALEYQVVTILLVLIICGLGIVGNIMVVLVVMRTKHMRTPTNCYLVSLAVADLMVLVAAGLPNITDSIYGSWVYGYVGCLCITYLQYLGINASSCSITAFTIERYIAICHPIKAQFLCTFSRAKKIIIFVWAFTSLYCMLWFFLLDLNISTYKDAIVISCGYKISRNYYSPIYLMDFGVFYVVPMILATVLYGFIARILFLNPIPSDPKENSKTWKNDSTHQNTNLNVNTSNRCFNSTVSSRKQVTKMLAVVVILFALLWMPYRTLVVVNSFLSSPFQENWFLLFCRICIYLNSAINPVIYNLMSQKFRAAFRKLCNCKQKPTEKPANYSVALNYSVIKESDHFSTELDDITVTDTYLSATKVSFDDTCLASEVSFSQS
# D(1A) dopamine receptor (Homo sapiens), sequence (P21728 whole entry, looked up): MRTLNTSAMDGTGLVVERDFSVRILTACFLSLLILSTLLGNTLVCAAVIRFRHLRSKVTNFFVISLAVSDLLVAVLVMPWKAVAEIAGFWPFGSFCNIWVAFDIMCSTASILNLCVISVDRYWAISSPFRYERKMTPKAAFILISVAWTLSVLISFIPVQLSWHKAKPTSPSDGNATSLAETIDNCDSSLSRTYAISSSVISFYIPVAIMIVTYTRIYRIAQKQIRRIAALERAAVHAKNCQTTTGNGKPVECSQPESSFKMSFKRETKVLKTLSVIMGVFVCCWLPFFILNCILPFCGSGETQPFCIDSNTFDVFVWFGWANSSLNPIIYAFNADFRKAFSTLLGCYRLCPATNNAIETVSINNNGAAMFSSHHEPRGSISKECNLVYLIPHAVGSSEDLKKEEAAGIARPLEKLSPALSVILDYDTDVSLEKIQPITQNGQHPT
# ATPase family AAA domain-containing protein 5 (Homo sapiens), sequence (Q96QE3 whole entry, looked up, the tested form may be a part): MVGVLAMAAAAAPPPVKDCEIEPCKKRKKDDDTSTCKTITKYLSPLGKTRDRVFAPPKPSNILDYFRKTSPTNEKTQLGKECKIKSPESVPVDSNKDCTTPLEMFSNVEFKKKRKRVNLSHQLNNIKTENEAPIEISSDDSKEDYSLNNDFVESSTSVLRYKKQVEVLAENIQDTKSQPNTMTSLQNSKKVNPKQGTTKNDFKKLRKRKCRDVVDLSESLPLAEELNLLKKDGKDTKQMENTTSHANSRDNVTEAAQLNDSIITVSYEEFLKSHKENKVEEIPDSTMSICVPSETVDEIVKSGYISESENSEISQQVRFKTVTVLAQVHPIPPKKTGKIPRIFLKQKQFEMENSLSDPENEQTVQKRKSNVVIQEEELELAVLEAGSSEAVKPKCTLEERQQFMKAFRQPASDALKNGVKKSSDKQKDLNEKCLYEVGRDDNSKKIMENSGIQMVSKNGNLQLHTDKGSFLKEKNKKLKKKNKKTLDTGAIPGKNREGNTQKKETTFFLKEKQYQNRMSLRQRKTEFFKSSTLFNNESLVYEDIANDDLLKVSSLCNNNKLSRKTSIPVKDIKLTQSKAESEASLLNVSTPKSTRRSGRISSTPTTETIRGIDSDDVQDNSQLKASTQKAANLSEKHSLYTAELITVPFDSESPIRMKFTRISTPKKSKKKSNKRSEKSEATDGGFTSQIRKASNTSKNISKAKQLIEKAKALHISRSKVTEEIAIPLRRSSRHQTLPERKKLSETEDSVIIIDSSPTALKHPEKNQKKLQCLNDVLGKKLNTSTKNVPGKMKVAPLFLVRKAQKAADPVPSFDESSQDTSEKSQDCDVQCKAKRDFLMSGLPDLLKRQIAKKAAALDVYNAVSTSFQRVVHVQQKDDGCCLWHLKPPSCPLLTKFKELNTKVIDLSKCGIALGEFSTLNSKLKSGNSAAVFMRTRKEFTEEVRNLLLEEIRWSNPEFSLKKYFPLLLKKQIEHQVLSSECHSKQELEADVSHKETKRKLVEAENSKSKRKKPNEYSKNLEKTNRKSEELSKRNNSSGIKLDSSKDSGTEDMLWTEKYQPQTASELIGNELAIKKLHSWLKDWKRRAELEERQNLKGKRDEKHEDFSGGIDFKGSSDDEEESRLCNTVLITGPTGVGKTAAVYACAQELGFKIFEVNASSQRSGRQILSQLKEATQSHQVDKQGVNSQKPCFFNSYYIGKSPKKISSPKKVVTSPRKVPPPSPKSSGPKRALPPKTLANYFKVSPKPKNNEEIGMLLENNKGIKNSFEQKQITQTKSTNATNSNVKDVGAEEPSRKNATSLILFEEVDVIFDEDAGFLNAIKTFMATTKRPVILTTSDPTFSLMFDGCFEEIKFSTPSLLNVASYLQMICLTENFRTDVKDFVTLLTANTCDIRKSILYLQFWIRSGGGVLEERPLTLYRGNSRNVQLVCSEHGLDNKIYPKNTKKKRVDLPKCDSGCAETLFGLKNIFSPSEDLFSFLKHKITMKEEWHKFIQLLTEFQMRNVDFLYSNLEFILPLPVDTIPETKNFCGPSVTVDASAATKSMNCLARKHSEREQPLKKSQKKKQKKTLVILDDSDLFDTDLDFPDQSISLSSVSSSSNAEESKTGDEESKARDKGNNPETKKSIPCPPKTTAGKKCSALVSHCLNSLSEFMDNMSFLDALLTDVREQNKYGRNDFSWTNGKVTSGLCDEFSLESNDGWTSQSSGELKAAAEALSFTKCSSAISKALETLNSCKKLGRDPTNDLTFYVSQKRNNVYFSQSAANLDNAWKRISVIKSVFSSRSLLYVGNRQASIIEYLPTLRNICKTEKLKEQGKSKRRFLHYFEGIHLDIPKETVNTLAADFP
# Tyrosyl-DNA phosphodiesterase 1 (Homo sapiens), sequence (Q9NUW8 whole entry, looked up): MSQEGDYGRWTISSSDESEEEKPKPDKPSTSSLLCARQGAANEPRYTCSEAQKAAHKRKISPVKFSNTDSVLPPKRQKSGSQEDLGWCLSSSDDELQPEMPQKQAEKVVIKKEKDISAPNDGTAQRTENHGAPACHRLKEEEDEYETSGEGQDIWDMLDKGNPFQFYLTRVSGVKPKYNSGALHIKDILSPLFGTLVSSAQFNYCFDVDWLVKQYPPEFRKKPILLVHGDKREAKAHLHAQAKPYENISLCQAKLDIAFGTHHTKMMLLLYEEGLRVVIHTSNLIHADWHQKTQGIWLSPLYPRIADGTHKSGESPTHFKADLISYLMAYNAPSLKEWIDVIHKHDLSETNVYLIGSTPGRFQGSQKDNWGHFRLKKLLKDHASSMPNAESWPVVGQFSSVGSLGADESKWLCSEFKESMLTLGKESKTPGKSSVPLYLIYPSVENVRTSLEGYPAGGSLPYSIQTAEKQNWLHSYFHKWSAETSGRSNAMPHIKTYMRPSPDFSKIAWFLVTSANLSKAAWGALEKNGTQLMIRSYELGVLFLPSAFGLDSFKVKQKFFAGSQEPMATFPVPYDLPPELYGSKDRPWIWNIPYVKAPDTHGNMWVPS
compound,measurement,setting,value
CCC1(c2ccc(N)cc2)CCC(=O)NC1=O (stereo unspecified),outcome,[1],inactive
same,outcome,[2],inactive
same,outcome,[3],inactive
same,activation,[4],1.56% (inactive)
same,outcome,[5],inactive
same,viability change,[5],1.18%
same,outcome,[6],inactive
same,outcome,[7],inactive
COc1ccc2c(c1OC)C(=O)O[C@H]2[C@@H]1c2cc3c(cc2CCN1C)OCO3,outcome,[1],inactive
same,outcome,[2],inactive
same,outcome,[3],inactive
same,outcome,[5],inactive
same,viability change,[5],5.02%
same,outcome,[6],inactive
same,outcome,[7],inactive
same,outcome,[8],inactive
NC(=O)CC[C@@H]1NC(=O)[C@H](Cc2ccccc2)NC(=O)[C@H](Cc2ccc(O)cc2)NC(=O)[C@@H](N)CSSC[C@@H](C(=O)N2CCC[C@H]2C(=O)N[C@@H](CCCN=C(N)N)C(=O)NCC(N)=O)NC(=O)[C@H](CC(N)=O)NC1=O,outcome,[9],inactive
COP(=S)(OC)Oc1ccc(S(=O)(=O)N(C)C)cc1,outcome,[9],inactive
CN1C(=O)C(O)N=C(c2ccccc2)c2cc(Cl)ccc21 (stereo unspecified),outcome,[9],inactive
CCCCC/C=C\C/C=C\C/C=C\C/C=C\CCCC(=O)NCC(=O)O,outcome,[1],inactive
same,Potency,[10],28.2 µM (active)
same,outcome,[2],inactive
same,outcome,[3],inactive
same,outcome,[5],inactive
same,viability change,[5],2.11%
same,outcome,[6],inactive
same,outcome,[7],inactive
COP(=S)(OC)Oc1ccc(SC)c(C)c1,outcome,[9],inactive
CN1C(=O)CCS(=O)(=O)C1c1ccc(Cl)cc1 (stereo unspecified),outcome,[1],inactive
same,outcome,[2],inactive
same,outcome,[3],inactive
same,outcome,[5],inactive
same,viability change,[5],-1.88%
same,outcome,[6],inactive
same,outcome,[7],inactive
same,outcome,[8],inactive
O=P1(N(CCCl)CCCl)NCCCO1 (stereo unspecified),outcome,[1],inactive
same,outcome,[2],inactive
same,outcome,[3],inactive
same,activation,[4],-0.25% (inactive)
same,outcome,[5],inactive
same,viability change,[5],-1.15%
same,outcome,[6],inactive
same,outcome,[7],inactive
same,outcome,[8],inactive
Nc1ccccc1C(=O)O,outcome,[9],inactive
COc1c2c(cc3c1OCO3)CCN(C)C2,outcome,[9],inactive
C=CCN1C[C@H](C)N([C@H](c2ccc(C(=O)N(CC)CC)cc2)c2cccc(OC)c2)C[C@H]1C,outcome,[9],inactive
C=C(C)[C@H]1CN[C@H](C(=O)O)[C@H]1CC(=O)O,outcome,[1],inactive
same,outcome,[9],inactive
same,outcome,[2],inactive
same,outcome,[3],inactive
same,activation,[4],1.12% (inactive)
same,outcome,[5],inactive
same,viability change,[5],1.68%
same,outcome,[6],inactive
same,outcome,[7],inactive
same,outcome,[8],inactive
O=C(O)CCCc1ccc(N(CCCl)CCCl)cc1,outcome,[1],inactive
same,outcome,[2],inactive
same,outcome,[3],inactive
same,activation,[4],-4.56% (inactive)
same,outcome,[6],inactive
same,outcome,[7],inactive
same,outcome,[8],inactive
COc1ccc2c(c1)C13CCCC[C@@H]1C(C2)N(C)CC3 (stereo partly specified),outcome,[9],inactive
CC(C)(C)NCC(O)c1cc(Cl)c(N)c(C(F)(F)F)c1 (stereo unspecified),outcome,[9],inactive
c1ccc2c(c1)sc1ccccc12,outcome,[9],inactive
Cc1nnc2n1-c1ccc(Cl)cc1C(c1ccccc1)=NC2,outcome,[9],inactive
CC(C)(C)NCC(O)c1ccccc1Cl (stereo unspecified),outcome,[1],inactive
same,outcome,[9],inactive
same,outcome,[2],inactive
same,outcome,[3],inactive
same,activation,[4],0.312% (inactive)
same,outcome,[5],inactive
same,viability change,[5],0.543%
same,outcome,[6],inactive
same,outcome,[7],inactive
same,outcome,[8],inactive
CNC(C)(C)Cc1ccccc1,outcome,[9],inactive
Cc1ncsc1CCCl,outcome,[1],inactive
same,outcome,[9],inactive
same,outcome,[2],inactive
same,outcome,[3],inactive
same,outcome,[5],inactive
same,viability change,[5],6.84%
same,outcome,[6],inactive
same,outcome,[8],inactive
CN1C(=O)COc2c(C(=O)NC3CN4CCC3CC4)cc(Cl)cc21 (stereo unspecified),outcome,[9],inactive
NCCc1ccc(O)cc1,outcome,[1],inactive
same,outcome,[2],inactive
same,outcome,[3],inactive
same,activation,[4],1.31% (inactive)
same,outcome,[5],inactive
same,viability change,[5],-8.88%
same,outcome,[6],inactive
same,outcome,[7],inactive
same,outcome,[8],inactive
O=C1CN=C(c2ccccc2)c2cc([N+](=O)[O-])ccc2N1,outcome,[9],inactive
CC(C)N(CCC(C(N)=O)(c1ccccc1)c1ccccn1)C(C)C (stereo unspecified),outcome,[1],inactive
same,outcome,[2],inactive
same,outcome,[3],inactive
same,outcome,[5],inactive
same,viability change,[5],0% and 10.1%
same,outcome,[6],inactive
same,outcome,[7],inactive
same,outcome,[8],inactive
Nc1nc(N)nc(NC2CC2)n1,outcome,[9],inactive
CCCC(C)(COC(N)=O)COC(N)=O,outcome,[9],inactive
Clc1ccc2c(c1)C(c1ccccc1)=NCc1nncn1-2,outcome,[9],inactive
CCOP(=S)(OCC)Oc1ccc2c(C)c(Cl)c(=O)oc2c1,outcome,[9],inactive
CC(NC(C)(C)C)C(=O)c1cccc(Cl)c1 (stereo unspecified),outcome,[1],inactive
same,outcome,[2],inactive
same,outcome,[3],inactive
same,activation,[4],-0.188% (inactive)
same,outcome,[5],inactive
same,viability change,[5],5.02%
same,outcome,[6],inactive
same,outcome,[7],inactive
same,outcome,[8],inactive
O=C1Nc2ccc(Cl)cc2C(c2ccccc2Cl)=NC1O (stereo unspecified),outcome,[9],inactive
O=c1[nH]oc2c1CCNC2,outcome,[1],inactive
same,outcome,[2],inactive
same,outcome,[3],inactive
same,outcome,[5],inactive
same,viability change,[5],-2.38%
same,outcome,[6],inactive
same,outcome,[7],inactive
same,outcome,[8],inactive
C[C@](O)(CS(=O)(=O)c1ccc(F)cc1)C(=O)Nc1ccc(C#N)c(C(F)(F)F)c1,outcome,[9],inactive
CC(C)c1cccc(C(C)C)c1O,outcome,[3],inactive
same,activation,[4],-6.88% (inactive)
same,outcome,[5],inactive
same,viability change,[5],0.059%
same,outcome,[6],inactive
same,outcome,[8],inactive
C[C@]12CCC(=O)C=C1CC[C@@H]1[C@@H]2CC[C@]2(C)C(=O)CC[C@@H]12,activation,[4],2.12% (inactive)
CN=C(NC#N)NCCSCc1nc[nH]c1C,outcome,[5],inactive
same,viability change,[5],0.983%
O=C(CCCN1CCC2(CC1)C(=O)NCN2c1ccccc1)c1ccc(F)cc1,outcome,[6],inactive
same,outcome,[8],inactive
